Assay results published in the supplement of paper PMC11732987, “Enantioselective OTUD7B fragment discovery through chemoproteomics screening and high-throughput optimisation” (Communications Chemistry, 2025).

Columns and labels:
Experiment in all cases: log2 ratio of Biotin-Ahx-Ub-VS probe labelling (fragment/DMSO); higher = less target engagement (more negative = stronger competition), active = hit call of the paper (q ≤ 0.05, log2 ratio ≤ -1)
Settings in all cases: compound concentration: 200 uM; treatment time: 3 h
[1] = target: T1, USP42 (UniProt Q9H9J4)
T1 sequence (whole entry): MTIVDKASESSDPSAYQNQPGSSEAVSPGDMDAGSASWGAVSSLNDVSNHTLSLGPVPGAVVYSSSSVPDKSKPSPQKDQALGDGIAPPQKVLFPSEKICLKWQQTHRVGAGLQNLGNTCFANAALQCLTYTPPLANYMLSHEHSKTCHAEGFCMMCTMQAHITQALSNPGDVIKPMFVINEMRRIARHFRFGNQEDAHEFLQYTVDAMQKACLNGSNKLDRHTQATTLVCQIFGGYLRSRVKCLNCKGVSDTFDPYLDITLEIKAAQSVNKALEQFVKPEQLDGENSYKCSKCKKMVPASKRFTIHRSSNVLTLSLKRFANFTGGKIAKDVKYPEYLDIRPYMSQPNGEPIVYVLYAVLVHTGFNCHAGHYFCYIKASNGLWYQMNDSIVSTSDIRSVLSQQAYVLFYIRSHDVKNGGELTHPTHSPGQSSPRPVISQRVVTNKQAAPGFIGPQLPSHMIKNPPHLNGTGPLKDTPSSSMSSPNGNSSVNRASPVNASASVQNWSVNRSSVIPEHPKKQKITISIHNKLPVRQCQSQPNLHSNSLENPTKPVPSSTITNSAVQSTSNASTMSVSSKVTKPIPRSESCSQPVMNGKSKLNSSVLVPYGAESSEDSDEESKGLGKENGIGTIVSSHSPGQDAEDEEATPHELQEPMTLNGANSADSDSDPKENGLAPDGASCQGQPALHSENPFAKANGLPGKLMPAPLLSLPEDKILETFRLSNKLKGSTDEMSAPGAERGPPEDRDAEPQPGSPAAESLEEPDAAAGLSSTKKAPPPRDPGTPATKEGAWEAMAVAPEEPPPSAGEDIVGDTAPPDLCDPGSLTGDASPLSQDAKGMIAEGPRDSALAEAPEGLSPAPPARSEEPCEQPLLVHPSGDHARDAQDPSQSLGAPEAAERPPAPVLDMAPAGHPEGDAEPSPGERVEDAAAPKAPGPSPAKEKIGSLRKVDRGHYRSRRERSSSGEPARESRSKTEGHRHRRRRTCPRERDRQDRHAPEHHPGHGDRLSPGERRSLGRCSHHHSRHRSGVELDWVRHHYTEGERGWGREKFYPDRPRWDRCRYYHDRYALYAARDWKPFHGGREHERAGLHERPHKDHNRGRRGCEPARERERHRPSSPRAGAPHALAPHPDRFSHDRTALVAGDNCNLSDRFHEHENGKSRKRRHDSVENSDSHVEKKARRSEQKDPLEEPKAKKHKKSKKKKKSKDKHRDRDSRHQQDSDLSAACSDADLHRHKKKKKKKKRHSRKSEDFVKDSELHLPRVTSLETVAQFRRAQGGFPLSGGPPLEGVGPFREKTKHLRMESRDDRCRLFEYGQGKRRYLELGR
Summary of the method: (§1)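 Labelling with Biotin-Ahx-Ub-VS (0.5 µM final, 1 h) followed a 3 h triplicate treatment of HEK293T lysate (495 µg per sample, Tris/CHAPS/IGEPAL buffer with protease inhibitors) with fragment at 200 µM or vehicle. Labelled DUBs were NeutrAvidin-enriched, digested with LysC and trypsin, and run by diaPASEF LC-MS/MS. The values, average log2 fragment/vehicle ratios by unpaired t-test, come from global-median-normalised Spectronaut label-free quantities. Proteins with ≥2 unique peptides were used.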

[2] = target: USP46 (UniProt P62068)
Summary of the method: as §1

[3] = target: T2, USP47 (UniProt Q96K76)
T2 sequence (whole entry): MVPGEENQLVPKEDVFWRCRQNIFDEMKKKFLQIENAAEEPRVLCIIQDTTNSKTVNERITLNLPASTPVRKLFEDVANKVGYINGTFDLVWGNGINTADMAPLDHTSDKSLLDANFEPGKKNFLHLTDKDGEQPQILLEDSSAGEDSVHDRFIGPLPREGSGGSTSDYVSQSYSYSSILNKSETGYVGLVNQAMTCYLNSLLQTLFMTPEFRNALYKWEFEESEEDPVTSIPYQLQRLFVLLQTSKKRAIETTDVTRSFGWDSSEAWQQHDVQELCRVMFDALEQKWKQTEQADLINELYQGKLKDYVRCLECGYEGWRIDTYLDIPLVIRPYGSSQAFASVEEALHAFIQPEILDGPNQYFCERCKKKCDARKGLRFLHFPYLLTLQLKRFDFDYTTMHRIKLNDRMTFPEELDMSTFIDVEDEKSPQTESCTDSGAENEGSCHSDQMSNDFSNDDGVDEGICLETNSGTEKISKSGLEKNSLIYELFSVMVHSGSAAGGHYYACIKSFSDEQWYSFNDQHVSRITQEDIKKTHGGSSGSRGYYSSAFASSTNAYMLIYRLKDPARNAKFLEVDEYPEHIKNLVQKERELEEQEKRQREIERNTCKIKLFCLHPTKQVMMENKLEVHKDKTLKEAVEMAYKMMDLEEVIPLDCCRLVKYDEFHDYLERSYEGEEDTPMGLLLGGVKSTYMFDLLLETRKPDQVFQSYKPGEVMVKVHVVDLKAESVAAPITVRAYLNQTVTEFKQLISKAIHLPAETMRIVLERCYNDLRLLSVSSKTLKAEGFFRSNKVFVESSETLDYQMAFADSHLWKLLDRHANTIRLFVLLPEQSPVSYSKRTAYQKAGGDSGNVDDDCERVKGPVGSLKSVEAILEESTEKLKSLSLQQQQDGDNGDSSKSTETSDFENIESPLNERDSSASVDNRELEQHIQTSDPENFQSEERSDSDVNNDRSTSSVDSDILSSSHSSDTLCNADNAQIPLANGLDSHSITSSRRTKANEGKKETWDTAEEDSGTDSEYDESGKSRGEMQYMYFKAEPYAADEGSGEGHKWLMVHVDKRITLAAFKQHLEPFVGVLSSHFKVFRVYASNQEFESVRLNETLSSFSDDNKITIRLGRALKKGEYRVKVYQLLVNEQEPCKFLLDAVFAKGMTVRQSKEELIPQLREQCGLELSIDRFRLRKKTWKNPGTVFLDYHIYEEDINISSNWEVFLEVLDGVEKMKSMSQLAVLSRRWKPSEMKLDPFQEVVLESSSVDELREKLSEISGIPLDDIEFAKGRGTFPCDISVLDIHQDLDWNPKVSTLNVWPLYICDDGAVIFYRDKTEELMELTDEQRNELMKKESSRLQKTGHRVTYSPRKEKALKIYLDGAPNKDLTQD
Summary of the method: as §1

[4] = target: T3, USP48 (UniProt Q86UV5)
T3 sequence (whole entry): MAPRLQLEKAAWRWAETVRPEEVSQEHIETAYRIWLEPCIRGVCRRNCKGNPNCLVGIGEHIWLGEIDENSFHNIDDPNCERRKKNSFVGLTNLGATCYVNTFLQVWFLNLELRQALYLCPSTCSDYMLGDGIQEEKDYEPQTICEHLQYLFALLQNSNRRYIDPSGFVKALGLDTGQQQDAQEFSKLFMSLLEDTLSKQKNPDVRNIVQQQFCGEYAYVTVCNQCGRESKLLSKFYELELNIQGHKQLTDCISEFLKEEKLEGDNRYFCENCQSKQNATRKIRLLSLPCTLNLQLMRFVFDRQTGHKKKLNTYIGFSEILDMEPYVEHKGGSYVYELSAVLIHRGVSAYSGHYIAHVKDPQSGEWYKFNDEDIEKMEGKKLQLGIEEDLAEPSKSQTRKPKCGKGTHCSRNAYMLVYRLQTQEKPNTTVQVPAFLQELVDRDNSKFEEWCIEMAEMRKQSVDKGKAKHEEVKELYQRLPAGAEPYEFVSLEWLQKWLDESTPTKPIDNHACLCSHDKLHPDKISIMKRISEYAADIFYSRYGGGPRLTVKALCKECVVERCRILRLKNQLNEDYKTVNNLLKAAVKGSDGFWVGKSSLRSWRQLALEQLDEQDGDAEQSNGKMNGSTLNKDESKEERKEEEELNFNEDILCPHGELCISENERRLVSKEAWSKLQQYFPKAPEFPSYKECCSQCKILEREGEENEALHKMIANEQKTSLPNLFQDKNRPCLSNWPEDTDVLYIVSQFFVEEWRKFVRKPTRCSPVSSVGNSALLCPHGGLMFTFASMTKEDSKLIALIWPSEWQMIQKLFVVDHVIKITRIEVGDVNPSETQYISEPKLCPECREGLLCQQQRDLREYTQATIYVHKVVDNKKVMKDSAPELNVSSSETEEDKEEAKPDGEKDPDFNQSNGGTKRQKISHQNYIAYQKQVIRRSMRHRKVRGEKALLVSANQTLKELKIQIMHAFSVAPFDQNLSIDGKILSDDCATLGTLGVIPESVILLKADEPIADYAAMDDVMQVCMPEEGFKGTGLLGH
Summary of the method: as §1

[5] = target: T4, USP5 (UniProt P45974)
T4 sequence (whole entry): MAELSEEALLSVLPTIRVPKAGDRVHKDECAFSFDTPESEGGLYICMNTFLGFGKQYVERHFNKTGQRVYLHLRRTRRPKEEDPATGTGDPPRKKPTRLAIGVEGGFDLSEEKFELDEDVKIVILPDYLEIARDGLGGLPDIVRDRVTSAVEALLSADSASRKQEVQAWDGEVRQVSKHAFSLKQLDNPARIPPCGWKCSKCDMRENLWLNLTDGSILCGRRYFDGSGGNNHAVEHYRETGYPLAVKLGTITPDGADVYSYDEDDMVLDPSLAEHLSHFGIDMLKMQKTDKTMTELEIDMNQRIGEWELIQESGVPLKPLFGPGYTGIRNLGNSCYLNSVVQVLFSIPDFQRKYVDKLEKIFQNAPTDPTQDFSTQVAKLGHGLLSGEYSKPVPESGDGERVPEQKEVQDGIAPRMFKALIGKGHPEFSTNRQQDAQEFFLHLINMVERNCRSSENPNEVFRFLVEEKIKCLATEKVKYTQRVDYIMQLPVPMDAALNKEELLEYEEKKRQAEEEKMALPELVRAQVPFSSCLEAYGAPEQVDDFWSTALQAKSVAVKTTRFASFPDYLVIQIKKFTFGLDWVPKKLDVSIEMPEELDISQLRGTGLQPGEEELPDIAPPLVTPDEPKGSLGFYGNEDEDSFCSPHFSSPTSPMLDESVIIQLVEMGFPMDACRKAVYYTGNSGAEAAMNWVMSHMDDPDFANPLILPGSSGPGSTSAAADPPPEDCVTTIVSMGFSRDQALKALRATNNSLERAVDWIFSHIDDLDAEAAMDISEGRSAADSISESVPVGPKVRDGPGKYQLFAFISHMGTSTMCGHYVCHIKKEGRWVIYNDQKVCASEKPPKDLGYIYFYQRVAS
Summary of the method: as §1

[6] = target: USP54 (UniProt Q70EL1)
Summary of the method: as §1

[7] = target: USP7 (UniProt Q93009)
Summary of the method: as §1

[8] = target: T5, USP8 (UniProt P40818)
T5 sequence (whole entry): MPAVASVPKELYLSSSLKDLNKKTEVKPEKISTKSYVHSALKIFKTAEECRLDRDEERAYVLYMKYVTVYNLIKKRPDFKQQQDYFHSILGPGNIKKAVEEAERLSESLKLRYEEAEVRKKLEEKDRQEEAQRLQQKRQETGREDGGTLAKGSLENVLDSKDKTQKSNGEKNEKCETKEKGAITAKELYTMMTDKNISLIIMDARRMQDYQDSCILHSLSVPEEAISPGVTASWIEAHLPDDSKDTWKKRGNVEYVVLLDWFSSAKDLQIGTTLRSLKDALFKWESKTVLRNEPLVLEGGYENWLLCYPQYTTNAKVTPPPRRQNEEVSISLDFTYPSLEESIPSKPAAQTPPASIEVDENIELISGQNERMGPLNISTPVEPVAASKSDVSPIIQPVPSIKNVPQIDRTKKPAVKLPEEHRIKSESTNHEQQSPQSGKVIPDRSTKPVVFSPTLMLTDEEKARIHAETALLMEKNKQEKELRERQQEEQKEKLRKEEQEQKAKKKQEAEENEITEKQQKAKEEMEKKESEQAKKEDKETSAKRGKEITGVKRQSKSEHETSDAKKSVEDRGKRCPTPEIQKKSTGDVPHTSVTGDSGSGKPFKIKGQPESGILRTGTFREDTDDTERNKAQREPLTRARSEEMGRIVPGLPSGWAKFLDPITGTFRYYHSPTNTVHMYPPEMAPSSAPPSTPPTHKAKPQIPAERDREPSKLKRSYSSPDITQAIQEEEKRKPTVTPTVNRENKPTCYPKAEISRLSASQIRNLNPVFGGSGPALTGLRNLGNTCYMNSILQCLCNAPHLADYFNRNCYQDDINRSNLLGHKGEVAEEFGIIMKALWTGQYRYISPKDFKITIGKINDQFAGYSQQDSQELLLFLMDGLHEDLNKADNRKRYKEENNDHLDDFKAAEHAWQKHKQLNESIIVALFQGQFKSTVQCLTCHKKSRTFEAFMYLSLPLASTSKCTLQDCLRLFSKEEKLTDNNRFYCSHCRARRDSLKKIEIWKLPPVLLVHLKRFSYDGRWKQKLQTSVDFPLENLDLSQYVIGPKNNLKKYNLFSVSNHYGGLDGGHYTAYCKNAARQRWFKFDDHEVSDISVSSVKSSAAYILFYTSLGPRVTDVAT
Summary of the method: as §1

[9] = target: USP9X (UniProt Q93008)
Summary of the method: as §1

[10] = target: UniProt O00487
Summary of the method: as §1

Measured: log2 ratio of Biotin-Ahx-Ub-VS probe labelling

Sequence of USP7 (Q93009 whole entry, looked up): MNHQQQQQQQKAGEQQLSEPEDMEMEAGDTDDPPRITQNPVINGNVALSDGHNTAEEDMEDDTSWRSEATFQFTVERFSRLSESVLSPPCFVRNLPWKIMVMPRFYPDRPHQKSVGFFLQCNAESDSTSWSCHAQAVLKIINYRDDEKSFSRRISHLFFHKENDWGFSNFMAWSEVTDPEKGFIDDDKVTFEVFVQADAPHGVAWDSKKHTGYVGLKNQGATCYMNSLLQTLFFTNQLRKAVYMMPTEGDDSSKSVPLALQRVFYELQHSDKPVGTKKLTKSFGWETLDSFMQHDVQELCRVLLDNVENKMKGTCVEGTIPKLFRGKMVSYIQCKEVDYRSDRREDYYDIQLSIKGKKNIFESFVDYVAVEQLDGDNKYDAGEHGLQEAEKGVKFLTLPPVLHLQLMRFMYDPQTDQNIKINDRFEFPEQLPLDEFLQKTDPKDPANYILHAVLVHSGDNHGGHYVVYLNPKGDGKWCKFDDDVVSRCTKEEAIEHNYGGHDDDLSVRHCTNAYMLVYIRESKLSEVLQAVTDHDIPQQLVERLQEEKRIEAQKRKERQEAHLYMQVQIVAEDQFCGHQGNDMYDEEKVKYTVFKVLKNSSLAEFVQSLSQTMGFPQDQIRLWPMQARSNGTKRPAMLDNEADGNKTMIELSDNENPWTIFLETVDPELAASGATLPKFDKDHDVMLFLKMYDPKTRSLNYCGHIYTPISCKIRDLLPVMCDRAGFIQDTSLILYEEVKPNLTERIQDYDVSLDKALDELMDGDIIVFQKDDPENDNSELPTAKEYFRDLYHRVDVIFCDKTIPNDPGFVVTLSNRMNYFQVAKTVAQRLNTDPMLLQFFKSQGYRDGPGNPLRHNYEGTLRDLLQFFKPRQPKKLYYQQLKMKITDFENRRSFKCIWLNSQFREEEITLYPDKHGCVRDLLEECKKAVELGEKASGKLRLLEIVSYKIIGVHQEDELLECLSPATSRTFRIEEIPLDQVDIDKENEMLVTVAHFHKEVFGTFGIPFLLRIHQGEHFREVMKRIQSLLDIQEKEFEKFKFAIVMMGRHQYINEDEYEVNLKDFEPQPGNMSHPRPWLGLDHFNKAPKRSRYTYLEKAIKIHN
Sequence of USP54 (Q70EL1 whole entry): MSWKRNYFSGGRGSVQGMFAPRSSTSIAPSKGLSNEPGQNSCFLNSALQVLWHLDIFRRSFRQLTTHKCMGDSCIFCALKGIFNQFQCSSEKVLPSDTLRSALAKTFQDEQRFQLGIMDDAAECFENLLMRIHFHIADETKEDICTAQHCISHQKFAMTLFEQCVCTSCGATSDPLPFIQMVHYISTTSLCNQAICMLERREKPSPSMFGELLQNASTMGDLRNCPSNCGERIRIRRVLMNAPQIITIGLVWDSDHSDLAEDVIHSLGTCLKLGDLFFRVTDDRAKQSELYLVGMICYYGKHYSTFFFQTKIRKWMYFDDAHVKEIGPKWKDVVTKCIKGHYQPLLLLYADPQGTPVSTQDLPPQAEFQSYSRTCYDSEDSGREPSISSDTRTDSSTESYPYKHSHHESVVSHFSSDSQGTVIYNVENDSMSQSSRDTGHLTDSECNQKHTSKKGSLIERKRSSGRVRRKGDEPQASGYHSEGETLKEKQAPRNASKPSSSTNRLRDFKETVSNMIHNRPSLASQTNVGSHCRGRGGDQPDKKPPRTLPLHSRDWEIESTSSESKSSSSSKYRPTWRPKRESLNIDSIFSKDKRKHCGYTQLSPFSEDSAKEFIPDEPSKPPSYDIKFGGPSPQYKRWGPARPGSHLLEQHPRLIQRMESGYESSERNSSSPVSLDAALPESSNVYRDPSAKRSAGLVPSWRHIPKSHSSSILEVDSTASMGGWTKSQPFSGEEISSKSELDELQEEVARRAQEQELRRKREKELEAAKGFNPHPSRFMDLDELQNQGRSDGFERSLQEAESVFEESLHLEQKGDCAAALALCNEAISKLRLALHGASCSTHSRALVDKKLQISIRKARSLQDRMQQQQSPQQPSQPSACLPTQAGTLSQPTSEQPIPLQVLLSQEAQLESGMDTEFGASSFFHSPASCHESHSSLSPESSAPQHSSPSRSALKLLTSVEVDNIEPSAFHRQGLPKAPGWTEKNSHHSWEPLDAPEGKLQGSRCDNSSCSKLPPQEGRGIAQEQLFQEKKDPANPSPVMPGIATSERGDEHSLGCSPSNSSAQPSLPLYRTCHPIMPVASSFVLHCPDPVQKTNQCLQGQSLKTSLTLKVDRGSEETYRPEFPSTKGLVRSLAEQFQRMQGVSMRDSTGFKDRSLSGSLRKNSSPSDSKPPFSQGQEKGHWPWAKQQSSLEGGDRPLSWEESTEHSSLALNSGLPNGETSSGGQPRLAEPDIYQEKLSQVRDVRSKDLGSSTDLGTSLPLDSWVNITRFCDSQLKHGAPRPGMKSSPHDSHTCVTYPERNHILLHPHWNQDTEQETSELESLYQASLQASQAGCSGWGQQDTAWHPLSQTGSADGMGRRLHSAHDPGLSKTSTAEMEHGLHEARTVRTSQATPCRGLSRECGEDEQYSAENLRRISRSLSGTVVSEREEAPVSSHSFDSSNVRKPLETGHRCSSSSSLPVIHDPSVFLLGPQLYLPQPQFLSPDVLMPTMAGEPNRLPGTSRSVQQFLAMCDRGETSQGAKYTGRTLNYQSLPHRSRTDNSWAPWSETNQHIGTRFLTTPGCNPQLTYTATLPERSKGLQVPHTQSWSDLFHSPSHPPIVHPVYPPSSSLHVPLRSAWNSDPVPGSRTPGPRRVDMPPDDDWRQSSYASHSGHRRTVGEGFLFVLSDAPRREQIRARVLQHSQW
Sequence of USP46 (P62068 whole entry): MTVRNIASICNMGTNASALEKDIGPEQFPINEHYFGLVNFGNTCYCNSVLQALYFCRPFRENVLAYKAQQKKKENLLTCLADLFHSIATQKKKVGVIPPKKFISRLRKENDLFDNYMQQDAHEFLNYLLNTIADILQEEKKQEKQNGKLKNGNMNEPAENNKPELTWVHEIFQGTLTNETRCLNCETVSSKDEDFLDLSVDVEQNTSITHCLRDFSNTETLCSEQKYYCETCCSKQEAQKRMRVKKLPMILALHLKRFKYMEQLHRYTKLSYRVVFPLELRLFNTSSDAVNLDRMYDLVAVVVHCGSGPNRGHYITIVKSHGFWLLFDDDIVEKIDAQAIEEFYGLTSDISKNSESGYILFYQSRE
Sequence of UniProt O00487 (O00487 whole entry): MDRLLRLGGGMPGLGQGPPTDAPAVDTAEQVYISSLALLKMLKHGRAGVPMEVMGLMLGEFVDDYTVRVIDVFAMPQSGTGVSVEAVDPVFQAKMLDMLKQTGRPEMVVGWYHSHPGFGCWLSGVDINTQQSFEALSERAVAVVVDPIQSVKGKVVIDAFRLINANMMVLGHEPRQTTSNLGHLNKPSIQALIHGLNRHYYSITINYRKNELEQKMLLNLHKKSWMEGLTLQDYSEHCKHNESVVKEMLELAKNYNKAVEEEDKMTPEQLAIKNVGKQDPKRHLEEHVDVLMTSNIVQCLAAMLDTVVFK

CN(C)C(=O)c1ccc(NC(=O)CCl)cc1
inactive: [1] -0.0444 | [2] -0.0105 | [3] -0.38 | [4] -0.84 | [5] 0.14 | [6] -0.408 | [7] -0.0714 | [8] -0.446 | [9] -0.0881 | [10] -0.0189
